Source: PubChem BioAssay (EPA / NIEHS)
Where “and” joins values, the source holds several entries; their conditions need not be identical. Equal entries are not always repeated. Records with an inconclusive call do not appear. The source holds several records for some structures; these can differ, active in one and inactive in another. Calls of active or inactive are those of the source. How the source made its calls: active means hit-call score of the fitted dose curve at least 0.9, where 1 is the maximum; inconclusive means response in the unintended direction; inactive means score below 0.9.

Assay: TOX21_p53_BLA_p3_viability: Viability Assessment in the Tox21 HCT-116 p53 Agonism Beta-lactamase Assay, Phase 3 (AID 2283593);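 further: cells exposed to compound for 16 h before reading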
From the text: TOX21_p53_BLA_p3 is a cell-based, single-readout assay that uses HCT116, a human intestinal cell line, […] in a 1536-well plate.TOX21_p53_BLA_p3_viability is an assay readout measuring cellular ATP content and detected with CellTiter-Glo Luciferase-coupled ATP quantitation.TOX21_p53_BLA_p3_viability used a type of viability reporter where loss-of-signal activity can be used to understand changes in the cell viability. Furthermore, this assay endpoint can be referred to as a secondary readout, because this assay has produced multiple assay endpoints where this one serves a viability function. To generalize the intended target to other relatable targets, this assay endpoint is annotated to the cell cycle intended target family, where the subfamily is cytotoxicity.
Thawing Method: Place 14 mL of pre-warmed thaw medium into a 15 mL of conical tub. Remove the vial of cells to be thawed from liquid nitrogen and thaw rapidly by placing at 37C in a water bath with gentle agitation for 1-2 minutes. Decontaminate the vial by wiping with 70% ethanol before opening in a biological safety cabinet. Transfer the vial contents drop-wise into 14 mL of thaw medium in a sterile 15-mL conical tub. Centrifuge cells at 900 rpm for 4 minutes and resuspend in thaw medium. Transfer contents to the T75 tissue culture flask containing Thaw Medium and place flask in a humidified 37C/5% CO2 incubator. Switch to growth medium at first passage.Propagation Method: Aspirate medium, rinse once in DPBS, add 0.25% Trypsin/EDTA and swirl to coat the cell evenly. Add an equal volume of Growth Medium to inactivate Trypsin after 2-3 minutes incubation at 37C. Centrifuge cells at 900 rpm for 4 minutes and resuspend in growth medium. Cell should be passage or fed at least twice a week.Assay Protocol: Harvest cells from culture in growth medium and resuspend in assay medium. 2.2 Dispense 4000 cells/5 uL/well into 1536-well black/clear bottom plates using a Multidrop dispenser. After the cells were incubated at 37C for 5 hours, 23 nL of compounds dissolved in DMSO were transferred to the assay plate by a PinTool resulting in a 217-fold dilution. Incubate the plates for 16 hours at 37C, 5% CO2. Add 1 uL of 6X LiveBLAzer FRET B/G (CCF4-AM) Substrate Mixture to each well using a BioRAPTR dispenser and incubate the plates at room temperature for 2 hours. Measure fluorescence intensity at 460 and 530 nm emission and 405 nm excitation by an Envision detector. Data is expressed as the ratio of 460nm/530nm emissions. Add 4 uL of Cell-titer Glo to each well using BioRAPTR and incubate the plates at room temperature for […]. For cell viability readout that measures cytotoxicity, 4 ul/well of CellTiter-Glo reagent was added into the assay plates using a Flying Reagent Dispenser. After 30 min incubation at room temperature, the luminescence intensity in the plates was measured using a ViewLux plate reader.

Row | Structure (SMILES) | outcome | AC50
1 | Oc1cccc(O)c1 | inactive | 
2 | Cc1oc(-c2ccccc2)nc1CCOc1ccc(C[C@H](Nc2ccccc2C(=O)c2ccccc2)C(=O)O)cc1 |  | 10.7 µM (active)
3 | C[C@@H]1C[C@H]2[C@@H]3CCC4=CC(=O)C=C[C@]4(C)[C@@]3(F)[C@@H](O)C[C@]2(C)[C@@]1(O)C(=O)COP(=O)(O)O | inactive | 
4 | CCCCCCCCCCCCCC[N+](C)(C)C | inactive | 37.5 µM (active)
5 | NC(=O)N1C(=O)C(C(=O)c2cc(Cl)cs2)c2cc(F)c(Cl)cc21 (stereo not given) | inactive | 
6 | CC(C)(C)c1cccc(C(C)(C)C)c1O | inactive | 
7 | O=c1c(-c2ccc(O)cc2)coc2cc(O)ccc12 | inactive | 
8 | COc1ccc([N+](=O)[O-])cc1N | inactive | 
9 | CC(C)(C)c1ccc(O)c(C(C)(C)C)c1 |  | 63.6 µM (active) and 86.7 µM (active)
10 | NC(=O)N(O)[C@@H]1C=C[C@H](Oc2cccc(Oc3ccc(F)cc3)c2)C1 | inactive | 
11 | CC(C)(C)CC(C)(C)c1ccc(O)c(-n2nc3ccccc3n2)c1 | inactive | 38.6 µM (active)
12 | CC1=C(/C=C/C(C)=C/C=C/C(C)=C/C(=O)O)C(C)(C)CCC1 | inactive | 47.8 µM (active)
13 | CCc1ccc(CCOc2ccc(CC3SC(=O)NC3=O)cc2)nc1 (stereo not given) | inactive | 
14 | Cc1cc(CCN2CCN(c3nsc4ccccc34)CC2)cc2c1NC(=O)CC2(C)C |  | 19.9 µM (active)
15 | CC(=O)NC1(c2cccc(F)c2)CCN(CC[C@@]2(c3ccc(Cl)c(Cl)c3)CN(c3ccccc3)C(=O)CO2)CC1 |  | 66.9 µM (active)
16 | O=C(O)Cc1cc(I)c(Oc2cc(I)c(O)c(I)c2)c(I)c1 |  | 46.1 µM (active)
17 | C=C(C)C(=O)OCCC(F)(F)C(F)(F)C(F)(F)C(F)(F)C(F)(F)C(F)(F)F | inactive | 
18 | ClC1=C(Cl)C(Cl)(Cl)C(Cl)=C1Cl |  | 5.7 µM (active) and 3.42 µM (active)
19 | CCCCCCCC(=O)O | inactive | 

Row | Structure (SMILES) | outcome | AC50
20 | CC(O)CO (stereo not given) | inactive | 
21 | Cc1cc(C)c(O)c(C)c1 | inactive | 
22 | CN1CCN(c2ccccc2/C=C2\SCCN(c3ccc(Cl)c(Cl)c3)C2=O)CC1 |  | 77.6 µM (active)
23 | CCCOC(=O)c1ccc(O)cc1 | inactive | 
24 | Nc1cccc2c(N)cccc12 | inactive | 
25 | c1ccc2c(c1)Cc1ccccc1-2 | inactive | 
26 | CCN(CC)CCNc1ccc(CNC=O)c2sc3ccc(OC)cc3c(=O)c12 | inactive | 
27 | CC[C@H](c1ccc(O)cc1)[C@@H](CC)c1ccc(O)cc1 | inactive | 
28 | CCCCCCC(=O)O | inactive | 
29 | CC(C)(C)c1cc(C(C)(C)C)c(O)c(C(C)(C)C)c1 | inactive | 
30 | CCCCCCCCCCCCCCCS(=O)(=O)Oc1ccccc1 | inactive | 
31 | CCCOc1sc(C(=O)N2CCC(c3cc(CN)ccc3F)CC2)c(C)c1Br |  | 80 µM (active)
32 | CCCCCCCCC(=O)O | inactive | 
33 | Oc1cc2ccccc2c2ccccc12 |  | 14.5 µM (active)
34 | CCC(C)(C)C1CCC(O)CC1 (stereo not given) | inactive | 
35 | CCCCCCCCCCCCN1CCCC1=O |  | 69.8 µM (active)
36 | c1ccc2cc3c(ccc4ccccc43)cc2c1 | inactive | 
37 | CC(=O)CC(C)(C)O | inactive | 
